Results on 57 compounds are retold here after PubChem BioAssay AID588674 (Broad Institute, 2011).

Several values for one entry are separate records, joined by “and”; a condition that tells them apart may be missing. Equal values may be shown once. The whole screen tested about 360,000 compounds, of which about 1,800 (0.5%) were called active. The entries come from a sample that favours actives as a whole. Values without a mark were called inactive.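 The calls were made as follows: active = mean inhibition of at least 75% with every replicate also reaching 75%; inconclusive = mean inhibition at least 75% but some replicate below; inactive = mean inhibition below 75%.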

A short description of this test: reduction of Shn3 3'UTR firefly luciferase signal, primary screen, Schnurri-3 inhibitor project, cell-based, Clone20 osteoblasts, set 2 (AID 588674).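 Also: 0% = median of neutral control wells and 100% = pilot-screen positive control compound.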 The note with it: Clone20 osteoblast Shn3 3'UTR firefly luciferase, 24 h; at 12.5 µM; active compounds read high.
Take `CC(CCc1ccccc1)NC(=O)COC(=O)c1ccc(F)cc1` (configuration not stated): the inhibition (usually the drop in the measured response relative to a control, in per cent) was -0.45%.

In the case of `c1ccc(CNc2ncnc3[nH]ncc23)cc1`, the inhibition was 14.2%.

As for `Cc1c(Cl)c([N+](=O)[O-])nn1Cc1ccc(C(=O)N/N=C\c2cc(Cl)ccc2O)o1`, the inhibition is 92.8% (active).

Regarding `O=C(NC(=S)Nc1ccc(Br)cc1F)C1CCCCC1`, the inhibition is -15.2%.

Regarding `CNS(=O)(=O)c1ccc2c(c1)[nH]c(=S)n2C`, the inhibition is 12.3%.

Turning to `Cc1ccccc1NC(=O)Cn1cc(C(=O)C2CC2)c2ccccc21`, the inhibition is 8.79%.

On to `CC(C)(CNC(=O)c1ccc(Cl)c(S(=O)(=O)N2CCc3ccccc3C2)c1)N1CCOCC1`, for which the inhibition was 82.5% (active).

Take `Nc1ncnc2c1ncn2[C@@H]1O[C@H](C(=O)NCC(F)(F)F)[C@@H](O)[C@H]1O`: the inhibition is 2.47%.

Regarding `CC1(C)CC(=O)C=C(c2cccc3c2Oc2ccccc2S3)C1`, the inhibition was 22.5%.

`C[C@@H]1C[C@@H]2O[C@H]2/C=C\C=C\C(=O)Cc2c(Cl)c(O)cc(O)c2C(=O)O1`: the inhibition is 86.9% (active).

On to `Cc1cc(C)n(CCC(=O)N2CCN(S(=O)(=O)c3ccc(C)c(C)c3)CC2)n1`, for which the inhibition was -21.5%.

In the case of `CCOC(=O)c1c(C)[nH]c(C)c1S(=O)(=O)NCCCc1ccco1`, the inhibition is 6.75%.

Regarding `C=C(C)C(=O)O[C@H]1C/C(C)=C\C(=O)/C=C(\C)[C@H](O)[C@@H]2OC(=O)C(=C)[C@@H]21`, the inhibition was 87.7% (active).

As to `CCN(CC)c1ccc(/C=N/Nc2nc(C)cc(C)n2)c(O)c1`, the inhibition was 89.4% (active).

On to `CN(CC(=O)Nc1cccc(F)c1)C(=O)C1=COCCO1`, for which the inhibition is -7.61%.

As to `O=C(Oc1ccccc1)Oc1ccc2c(c1)oc(=O)c1ccccc12`, the inhibition was -6.2% and -3.28%.

Consider `Nc1nonc1-n1nnc(C(=O)N/N=C/c2cc(Br)ccc2O)c1CSC1=NCCS1`, for which the inhibition is 94% (active).

For the compound `CC(=O)Nc1ccc(SCC(=O)NC(=O)c2ccc(Cl)cc2)cc1`, the inhibition was 5.11%.

As for `Cc1sc2ncnc(SCC(=O)NC3CCS(=O)(=O)C3)c2c1C` (configuration not stated), the inhibition is -6.98%.

`COc1ccc(OC)c(NC(=O)c2cc(-c3cc(F)ccc3OCC3CCCO3)n[nH]2)c1` (configuration not stated): the inhibition is 86.3% (active).

Take `CC1=CC(=O)C=CC1(C)C(Cl)(Cl)Cl` (configuration not stated): the inhibition is 9.05%.

For `Cc1cccc(NC(=O)Cn2cc(C(=O)c3ccco3)c3ccccc32)c1`, the inhibition is 76.4%.

As for `COc1ccccc1C(=O)NC(=S)Nc1ccc(N2CCOCC2)cc1`, the inhibition was -4.89%.

With `O=C(CSc1nc2ccccc2c(=O)n1CCCO)N1CCc2ccccc21`, the inhibition was 3.09%.

`COc1ccc(-c2cc(C(F)(F)F)n3nc(C(=O)N4CCOCC4)c(Cl)c3n2)cc1`: the inhibition is 6.42%.

Turning to `CC(C)C[C@H]1CNC(=S)N1C[C@H]1CCCN1C[C@H](Cc1ccc(O)cc1)N1C[C@H](Cc2ccc(O)cc2)N(CC2CCCCC2)C1=S`, the inhibition was 9.03%.

With `CCOC(=O)C1=CCC(c2ccc(F)cc2)N(S(=O)(=O)c2ccc(C)cc2)C1` (configuration not stated), the inhibition is 10.7%.

For the compound `NC1=CC(=O)C(=O)c2cccnc21`, the inhibition was 96.6% (active).

As for `CCOc1ccc(NC(=S)N2CCCCCC2)cc1`, the inhibition was -24.3%.

With `Cc1cccc(C)c1NC(=O)CN1CCN(c2ccc(F)cc2)CC1`, the inhibition was -13.2%.

For `CC(=O)Nc1ccc(NC(=O)CC2CCCC2)cc1`, the inhibition is -25.4%.

In the case of `CC(=O)CSc1nnc(CSc2ncccn2)n1C1CCCCC1`, the inhibition is -0.19%.

For the compound `Cc1cc2cc3n(c2nn1)N=C(Cl)CC3`, the inhibition is 15.8%.

`COc1ccc(NC(=O)C2Cc3c(-c4ccc5c(c4)OCO5)ccnc3O2)cn1` (configuration not stated): the inhibition is 15.8%.

On to `CCOc1ccc(-n2c(O)c(/C=N/Nc3nc(C)cc(C)n3)c3ccccc3c2=O)cc1`, for which the inhibition is 90.6% (active).

For the compound `Cc1[nH]c2ccccc2c1-c1ccc(Cl)nn1`, the inhibition was -0.142%.

Consider `CCCOc1ccc(F)cc1-c1cc(C(=O)Nc2ccc(F)cc2)[nH]n1`, for which the inhibition was 20%.

For `CSc1nnc(NC(=O)c2nc(S(=O)(=O)Cc3ccc(C)cc3)ncc2Cl)s1`, the inhibition was 97% (active).

On to `CC(=O)Nc1c2c(nn1-c1cccc(C)c1)CSC2`, for which the inhibition is -0.825%.

Consider `O=C(NCCCN1CCCCC1)C1CCCN(c2ncnc3c2nc2n3CCCCC2)C1` (configuration not stated), for which the inhibition was 2.4%.

`CC1COC2C(O1)N(S(C)(=O)=O)CCN2S(C)(=O)=O` (configuration not stated): the inhibition was 1.27%.

With `COc1ccc2cc(C3=CC(=O)C[C@H](c4ccc5c(c4)OCO5)C3)ccc2c1`, the inhibition was -45.2%.

With `CN(C)S(=O)(=O)c1ccc(C(=O)NCC(C)(C)N2CCOCC2)cc1`, the inhibition was 23%.

Turning to `CSc1ccccc1NC(=O)c1ccc2c(c1)CCN2S(C)(=O)=O`, the inhibition was -16.4%.

On to `CCCCCCCCCCOC(=O)C[N+](C)(C)CC1CCCCC1O` (configuration not stated), for which the inhibition was 2.65%.

As for `CC(=O)Nc1cc(-c2cccc(CO)c2)cn2c(-c3cccc(C(F)(F)F)c3)cnc12`, the inhibition is 10.6%.

On to `CC(C)(C)c1ccc(/C=C2\Oc3c(ccc(O)c3CN3CCN(CCO)CC3)C2=O)cc1`, for which the inhibition was 7.57%.

In the case of `CC1CN(c2nc(-c3ccccc3)nnc2-c2ccccc2)CC(C)O1` (configuration not stated), the inhibition is 21%.

For `O=S(=O)(Nc1ccc(Oc2ncccn2)c(Cl)c1)c1ccc(F)cc1`, the inhibition is -28.6%.

For the compound `CCCCc1ccc(NC(=S)N2CCCC(CO)C2)cc1` (configuration not stated), the inhibition was -84.4%.

Consider `C=CCOc1ccccc1NC(=O)CN1C(=O)CNC1=O`, for which the inhibition was -14.9%.

For the compound `COc1ccc(Cc2nnc(SC)[nH]c2=O)cc1`, the inhibition was -14%.

For `O=C(CCl)Nc1ccc(Sc2ccc(NC(=O)CCl)cc2)cc1`, the inhibition was 96.4% (active).

Regarding `CC(=O)N1CCCc2cc(S(=O)(=O)CCC(=O)N3CCN(c4ccccc4)CC3)ccc21`, the inhibition is -3.7%.

In the case of `CN1OC[C@@H]2CN(C(=O)c3cccc4ccccc34)[C@H](c3ccc(N4CCCCC4)cc3)C[C@@H]21`, the inhibition is -9.07%.

Turning to `Cc1ccc(NC(=O)CN2CCCCC2)c2c1CC(C)(C)O2`, the inhibition was -24.2%.

Consider `CCCOC(=O)c1[nH]c2c(c1C)C(=O)CC(c1cc(OC)c(OC)c(OC)c1)C2` (configuration not stated), for which the inhibition was 83.2% (active).
